Assay results published in ChEMBL document CHEMBL4513216, “Probing the Open Global Health Chemical Diversity Library for Multistage-Active Starting Points for Next-Generation Antimalarials” (ACS Infect Dis, 2020).
In all, about 68,000 compounds went through this assay and about 2,700 (4%) showed an effect of 50% or more. Many of the other results were omitted from the sample, so strong results are more common in it than they were.

tested on: Plasmodium berghei; experiment: Screen against P. berghei liver stage (PbLuc), transformed with Luciferase, at 2uM; format: functional, HepG2; conditions: tested at 2 uM

SMILES	INHIBITION
Cc1ccsc1CN1CCc2c(nc(N3CCCCC3C)[nH]c2=O)C1 (configuration not stated)	-17.99%
Cc1ccc(NC2CCCN(C3Cc4ccccc4C3)C2)nn1 (configuration not stated)	3.91%
CCc1noc(CS(=O)(=O)Cc2ccccc2C)n1	30.59%
CC(NCCNS(=O)(=O)c1cccc(Cl)c1)C1CCOCC1 (configuration not stated)	53.16%
CCOCc1nnc(NCc2cccc(C)c2)o1	55.39%
CN(C(=O)c1cn(C)cn1)[C@@H]1CCC[C@@H](Oc2ccccc2)[C@@H]1O	32.81%
Cc1nn(-c2ccccc2)c(C)c1CNC(=O)NC1CC(=O)N(C)C1 (configuration not stated)	62.39%
CNc1ncc(CN(C)C(=O)CCc2cc3n(n2)CCCNC3)cn1	20.76%
Cc1noc(C)c1CNC(=O)C(C)Oc1ccccc1F (configuration not stated)	-23.17%
Cc1cccc(C)c1OC1CN(C(=O)C2CCN(C(=O)N(C)C)CC2)C1	24.23%
O=C(c1ccc2cc[nH]c2c1)N1CCC(Nc2cccnn2)CC1	-16.42%
COc1cc(C(=O)N2CCCS2(=O)=O)ccc1C	9.9%
CCN1CCN(C2CCN(C(C(N)=O)c3ccccc3)CC2)C1=O (configuration not stated)	-42.16%
CC(C)Cc1noc(CN(C)C[C@]2(O)CCCN3CCCC[C@@H]32)n1	58.09%
CN(CC(N)=O)S(=O)(=O)c1ccc(F)cc1F	0.44%
CCN(C)S(=O)(=O)N(CC)Cc1cccc(-c2ccncc2)c1	21.24%
N[C@@H]1CC[C@H](C(=O)NCCc2nc(-c3ccccc3)cs2)C1	60.18%
CC(=O)N1CCC2(CC1)CN(CC1CC1)c1ccc(F)cc12	-18.44%
CC(Cn1cccn1)NC(=O)NCCCN1CCCCCC1=O (configuration not stated)	48.37%
CNc1cc(C2CCCNC2)nc(C)n1 (configuration not stated)	-23.54%
CCCC1(CO)CCCN(C(=O)CNC(N)=O)C1 (configuration not stated)	3.49%
Cc1nccn1C1CCCN(C(=O)CCc2nc(C(C)C)no2)C1 (configuration not stated)	21.71%
COc1ccccc1C(C)(C)NC(=O)Nc1ccc(F)c(C(N)=O)c1	20.21%

SMILES	INHIBITION
Cc1nc(-c2ccoc2)n(CC(=O)NCC(C)C)c1C	19.53%
O=C(c1cccc(-n2cnnc2)c1)N1C[C@@H](O)[C@H](N2CCOCC2)C1	-8.04%
CN(C)CC1CN(C(=O)CCc2ccccc2)Cc2nccn2C1 (configuration not stated)	-43.66%
Cn1c2ccc(F)cc2c2ncn(CCN3CCOCC3)c(=O)c21	-2.5%
O=C(Nc1ccc(N2CCCC2)nc1)N1CCc2sccc2C1	-19.54%
CCc1cc(NCC(O)CN2CCCCC2)n2ncnc2n1 (configuration not stated)	16.01%
COc1cccc(CN(Cc2ccco2)Cc2[nH]cnc2C)c1	28.07%
COc1cccc(N2CC3(CCN(c4ccncn4)C3)CC2=O)c1 (configuration not stated)	13.38%
Cc1ccsc1C(O)CNC(=O)Cc1ccc(F)cc1 (configuration not stated)	33.35%
CCOCCN1CCN(Cc2coc(-c3cccc(F)c3)n2)CC1	62.13%
CCOc1ncccc1NC(=O)NC1CCN(S(C)(=O)=O)CC1	-68.26%
CCOC(=O)N1CCc2ccccc2C12CCNCC2	4.38%
Nc1ccc(C(=O)N2CCC(Oc3cccc(C(F)(F)F)c3)CC2)cn1	17.2%
Cc1ncsc1-c1nnc(C2CCN(Cc3cccc(F)c3F)CC2)o1	35.56%
COc1cccc(Cn2cc(C3=CCN(CC(=O)N(C)C)CC3)cn2)c1	57.41%
CCN1CCC(CC(=O)NCC(O)c2cccc(OC)c2)CC1 (configuration not stated)	50.32%
Clc1cccc(C2CCN(c3ncnc4c3CCNC4)C2)c1 (configuration not stated)	36.79%
Cc1cc(C)nc(NCCCC(=O)NCCn2ccc3ccccc32)n1	-12.76%
COC1COC2(CCN(Cc3ccc4ccccc4n3)CC2)C1 (configuration not stated)	-0.18%
CN1CC2(CCCN(Cc3nnc(-c4cccc(F)c4)o3)C2)OC1=O (configuration not stated)	54.49%
CCO[C@@H]1CCN(C(=O)N(C)C)[C@@H]1Cc1cnn(C)c1	63.84%
CC(C)c1nn(C)c(N(C)C)c1CNCCC(=O)NC1CCCCC1	39.72%
Cc1nc(CN2CCc3cc(C(=O)O)c(N(C)C)nc3CC2)cs1	63.04%

SMILES	INHIBITION
O=c1c(S(=O)(=O)N2CCCC2)cccn1Cc1ccc(F)cc1Cl	0.78%
CCOCCN1CCN(c2ccc(C#N)cn2)CC1	13.14%
O=C(C1CCCCC1)N1CC2(CCNCC2)C1	27.1%
Cc1ncccc1C(=O)Nc1ccc2ccn(CCN(C)C)c2c1	10.23%
CC(CN1CCOCC1)NC(=O)N(C)Cc1ccc(Cl)s1 (configuration not stated)	2.8%
O=C(c1ccc(=O)[nH]n1)N1CCCC(O)(CN2CCC(F)(F)CC2)CC1 (configuration not stated)	23.7%
COC(=O)COc1cc(NCc2c(C)noc2C)c(Cl)cc1C	-55.9%
CS(=O)(=O)N[C@H]1CCO[C@]2(CCN(C(=O)c3ccccn3)C2)C1	36.75%
CC(C)COC1CC2(CCN(Cc3nccn3C)CC2)C1	58.93%
COc1cc(C)c(NC(=O)NCCn2cccc2)cc1OC	74.18%
CS(=O)(=O)CC1(CNc2ccc(C#N)c(C(F)(F)F)c2)CC1	39.25%
Cc1ccn(CCC(=O)NCCc2ccco2)n1	-0.14%
CC(C)COC1CCN(C(=O)c2ccc(C(F)(F)F)[nH]c2=O)CC1	-24.73%
CC(C)Cc1cc(NC(=O)c2ccccc2F)n(C)n1	-68.24%
OC1(Cn2ccc3ncccc32)CCN(Cc2ccccn2)CC1	7.86%
CNc1cc(C2CN(Cc3scnc3C)CCO2)nc(C)n1 (configuration not stated)	-1.07%
CCOC(=O)N1CCC(Oc2ccc(C(F)(F)F)cn2)CC1	30.98%
O=C(NCc1ccccn1)[C@]12COC[C@H]1CN(Cc1ccsc1)C2	42.62%
O=C1COC2(COCCN(Cc3cccnc3)C2)CN1c1ccccc1 (configuration not stated)	-43.73%
CCOC1CC2(CCN(Cc3nccn3C)CC2)C1	16.98%
O=C(NC1CC1)[C@H]1C[C@@H]2CCN(Cc3ccc4c(c3)OCO4)C[C@@H]2O1	14%
